The target in experiment [1] is Lysosomal acid glucosylceramidase (Homo sapiens) (UniProt P04062). Description: Glucocerebrosidase-p2 (AID 348; in the data active = potency below about 10 µM; note: potency is the fitted concentration of half-maximal effect). Particulars: purified GBA, blue fluorogenic substrate, 40 min. The essentials:
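Compounds titrated from 0.6 nM upwards against 0.2 nM enzyme in pH 5.9 citric acid/KH2PO4, taurocholate, tween-20; blue fluorogenic substrate 80 uM, 40 min room temperature, stopped and read Ex 365/Em 440 for AC50.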

The nature of experiment [2]: AP1 Signaling Pathway (AID 357; active = well fitted curve in either direction with a large enough effect, not every such curve was filed as active;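 note: ME-180 reporter cells stimulated with EGF at its EC50 level; % is set by controls: 0 for no effect and ±100 for the full control effect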). Particulars: ME-180 AP-1-bla reporter, EGF-induced, beta-lactamase ratio, 5 h; at 7.69 µM (top of the series) unless noted. In a few lines: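 Titration-series screen for positive or negative modulators of EC50 EGF-induced signaling in ME-180 cells carrying an AP-1-driven beta-lactamase reporter. After 5 hours at 37 degrees Celsius, CCF4 460nm/530nm emission ratio gave %Activity; AC50 values derived.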

The target of experiment [3] is Cytochrome P450 1A2 (Homo sapiens) (UniProt P05177). Description: p450-cyp1a2 (AID 410; calls by dose curve; note: potency is the fitted concentration of half-maximal effect;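 for activity change, negative = inhibition: -100% = full effect of reference inhibitor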). The essentials:
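20nM CYP1A2 with 100uM Luciferin-ME (at Km) in 100mM KPO4; compound preincubated 10 min, NADPH regeneration added, 60 min at room temperature. Luciferin quantified by luminescence after detection reagent; normalized to 57 uM furafylline.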

A short description of experiment [4]: NFAT Signaling Pathway (AID 444; active = well fitted curve in either direction with a large enough effect, not every such curve was filed as active;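 note: carbachol stimulus at about its EC50 of 1 µM final; % is set by controls: 0 for no effect and ±100 for the full control effect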). Particulars: Jurkat NFAT-bla M1, carbachol, beta-lactamase ratio, 5 h; at 7.69 µM (top of the series) unless noted. The essentials:
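Jurkat cells carrying an NFAT-driven β-lactamase reporter and co-transfected muscarinic M1 receptor were treated with compound plus carbachol (1 uM final, an EC50 level) for 5 h at 37 °C. CCF4 loading followed for 1 h at RT; 460/530 nm ratio gave %activity.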

A short description of experiment [5]: Stat Signaling Pathway (AID 446; active = well fitted curve in either direction with a large enough effect, not every such curve was filed as active;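 note: ME-180 cervical cancer cells given 40 pM IL-6 alongside compound; SIE-controlled beta-lactamase reporter measured as 460/530 nm FRET emission ratio; % is set by controls: 0 for no effect and ±100 for the full control effect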). The following applies: ME-180 SIE beta-lactamase reporter, IL-6 stimulated, 5 h; at 7.69 µM (top of the series) unless noted. In a few lines: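 ME-180 SIE-bla cells; overnight plating; cpd + IL-6 40 pM, 5 h, 37 C; LiveBLAzer 2.5 h RT; 460/530 nm emission ratio. Normalized to 300 pM IL-6 and 125 nM JAK inhibitor controls.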
The target in experiment [6] is Glucocorticoid receptor (Homo sapiens) (UniProt P04150). Description: GR-GFP Redistribution (AID 450;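 active = compounds whose dose series gives a full or clear partial fitted curve of increased nuclear translocation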; note: potency is the fitted concentration of half-maximal effect). The following applies: U2OS GR-GFP nuclear translocation, laser cytometry, 2 h.
The target is the same in experiment [7]. Description: GR-EFC Redistribution (AID 451; calls by dose curve; note: potency is the fitted concentration of half-maximal effect). Particulars: CHO-K1 GR-EFC translocation, beta-gal luminescence, 2 h. In a few lines: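 CHO-K1 cells stably expressing nuclear-localized β-gal enzyme acceptor and GR fused C-terminally to the enzyme donor fragment; ligand-driven nuclear translocation restores β-gal by complementation. Compounds titrated up to 46 uM final, 2 h at 37 °C; luminescence read.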

Experiment [8] deals with Mitogen-activated protein kinase 10 (Mus musculus) (UniProt Q61831). Description: JNK3 AlphaScreen Assay (AID 530; active = well fitted curve in either direction with a large enough effect, not every such curve was filed as active;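 note: kinase came from lysate of stimulated human HepG2 cells; signal reports phosphorylation of biotinylated GST-cJun 1-79 at Ser73 with 10 µM ATP; % is set by controls: 0 for no effect and ±100 for the full control effect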). In a few lines: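 Inhibitors reduce antibody binding to phosphorylated biotin-cJun, lowering AlphaScreen luminescence. Lysates from HepG2 cells pre-activated by IL-1beta plus TNF-alpha supplied JNK3; compounds were titrated.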
Background: In Alpha technology, singlet oxygen from a donor bead excites a nearby acceptor bead.

Experiment [9] concerns the target 3',5'-cyclic-AMP phosphodiesterase 4B (Homo sapiens) (UniProt Q07343). Description: qHTS Assay for Inhibitors of PDE-IV (AID 607; active = well fitted activation curve with a large enough effect in the main read-out, with a control signal flat, not every such curve was filed as active; note: % of control where 0% means no effect). The essentials: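 ACTOne HEK293 cells carry a modified cAMP-gated CNG channel and express endogenous PDE4; plated 1000 cells/well, compounds up to 22.9 uM final. Membrane-potential dye fluorescence (ex 535/em 590) was read; parental cells received 10 uM forskolin + 100 uM RO 20-1724.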
On the technique in general: In qHTS, concentration-response curves come from the screen itself.

Experiment [10] can be described thus: qHTS Assay for Lipid Storage Modulators (AID 1519; calls by dose curve). Particulars: Drosophila S3 cells, BODIPY lipid droplet/cell ratio, laser cytometry, cells loaded with oleic acid; for activity change, negative = inhibition: at 57.5 µM (top of the series). The essentials:
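Cells seeded at 5,000 per well were treated with compounds over a concentration series and loaded with oleic acid (400 uM, as added). Lipid droplet fluorescence (488 nm excitation, 500-530 nm channel) was read by laser-scanning cytometry and normalized to 20 uM Triacsin C.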

The target in experiment [11] is Dual specificity protein kinase CLK4 (Homo sapiens) (UniProt Q9HAZ1). Description: qHTS Assay for Inhibitors of CDC-like Kinase 4 (Kinase-Glo Assay) (AID 1770). Note: nearly all actives have a fitted effect of over 65% in size. Note: potency is the fitted concentration of half-maximal effect. In a few lines: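 Luminescent ATP-depletion read-out (Kinase-Glo) after 4.5 h room-temperature reaction of Clk4 (25 nM final) with RS peptide (100 uM) and ATP (1 uM), pH 7.5 Tris buffer with MgCl2 and DTT.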

Experiment [12] shares this target. Description: qHTS Assay for Inhibitors of CDC-like Kinase 4 (ADP-Glo Assay) (AID 1771). Note: nearly all actives have a fitted effect of over 70% in size. Note: potency is the fitted concentration of half-maximal effect. The essentials:
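25 nM Clk4 with 100 uM RS repeat peptide and 1 uM ATP (final) in buffer with 2 mM MgCl2, 0.5 mM EGTA, 2.5 mM DTT, 0.01% Triton X-100; 1 h at room temperature; ADP-Glo luminescence for ADP formed.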

In experiment [13] the target is Ubiquitin carboxyl-terminal hydrolase 1 (Homo sapiens) (UniProt O94782). Description: Inhibitors of USP1/UAF1: Pilot qHTS (AID 504865). Note: nearly all actives have a fitted effect of over 35% in size. Note: potency is the fitted concentration of half-maximal effect. In a few lines:
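Deubiquitinase activity followed as kinetic rhodamine fluorescence release from 150 nM Ub-Rho. 1 nM USP1/UAF1 with compound, after 15 min room-temperature preincubation, in HEPES pH 7.8 buffer containing TCEP, EDTA, BSA and Tween-20.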

The nature of experiment [14]: Primary qHTS for small molecule stabilizers of the endoplasmic reticulum resident proteome: Secreted ER Calcium Modulated Protein (SERCaMP) assay (AID 1508630). Note: % is set by controls: 0 for no effect and ±100 for the full control effect. The essentials: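 GLuc-SERCaMP-expressing SH-SY5Y cells, pretreated 16 h with compound, are challenged with thapsigargin to empty ER calcium stores; after 4 h, coelenterazine is added directly to the medium and luminescence is imaged.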

Experiment [15] has as its target Cytochrome P450 2C9 (Homo sapiens) (UniProt P11712). Description: qHTS Assay for Inhibitors and Substrates of Cytochrome P450 2C9 (AID 883). Note: % is set by controls: 0 for no effect and ±100 for the full control effect; nearly all actives have a fitted effect of over 60% in size. The essentials:
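Human CYP2C9 (10nM) hydroxylated Luciferin-H (100uM, at its KM) to luciferin in 25mM KPO4. Compound was preincubated 10 min at 37C, then NADPH regeneration started a 60 min reaction at 37C. Luminescence was read after detection reagent, normalized to 57uM sulphaphenazole.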

For experiment [16], the target named is Cytochrome P450 3A4 (Homo sapiens) (UniProt P08684). Description: qHTS Assay for Inhibitors and Substrates of Cytochrome P450 3A4 (AID 884). Note: potency is the fitted concentration of half-maximal effect; nearly all actives have a fitted effect of over 50% in size. In a few lines: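 20 nM human CYP3A4 with 25 uM Luciferin-PPXE (at KM) in 200 mM KPO4, preincubated 10 min with compound; NADPH regeneration started a 60 min RT reaction. Luciferin detected by luminescence, normalized to 57 uM ketoconazole as full inhibition.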

For experiment [17] the target is unchanged. Description: qHTS Assay for Activators of Cytochrome P450 3A4 (AID 885). Note: nearly all actives have a fitted effect of over 65% in size. In a few lines: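 20nM CYP3A4 + 25uM Luciferin-PPXE (=KM), 200mM KPO4; cpd 10 min RT; NADPH regen, 60 min RT; stop w/ detection buffer, 20 min; luminescence. Normalized to 57 uM ketoconazole.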
The target of experiment [18] is Dual specificity protein kinase CLK4 (Homo sapiens) (UniProt Q9HAZ1). Description: qHTS Assay for Inhibitors of CDC-like Kinase 4 (ADP-FP Assay) (AID 1795).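 Note: recombinant human CLK4 phosphorylating RS repeat peptide at 1 µM ATP; % is set by controls: 0 for no effect and ±100 for the full control effect; nearly all actives have a fitted effect of over 60% in size.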 In a few lines:
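Kinase activity was measured as ADP production using Transcreener orange tracer (4 nM) and ADP antibody (1 ug/mL) fluorescence polarization, with ADP calculated from a calibration curve. The 1 h reaction contained 6.25 nM Clk4, 1 uM ATP and 100 uM RS peptide at pH 7.5 with Mg2+.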

For experiment [19], the target named is Cytochrome P450 2C19 (Homo sapiens) (UniProt P33261). Description: qHTS Assay for Inhibitors and Substrates of Cytochrome P450 2C19 (AID 899). Note: potency is the fitted concentration of half-maximal effect; nearly all actives have a fitted effect of over 60% in size. The essentials: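 Human CYP2C19 (5nM) with Luciferin-H EGE at 10uM (its KM) in 50mM KPO4 was preincubated with compound for 10 min at 37C. NADPH regeneration started a 60 min 37C reaction. Luciferin was read by luminescence, normalized to 57uM ketoconazole.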

[20] abbreviates: measured here: cell count channel max response.
[21] abbreviates: measured here: lipid channel max response.

Records with an inconclusive call do not appear. The source made the active and inactive calls. Unless noted, calls come from the whole dose curve; as a rule, active = well fitted curve in the direction sought with a large enough effect; inconclusive = small, poorly fitted or top-dose-only effect, or another doubt; inactive = no such curve, though single readings can be large; an effect the other way counts as inactive or inconclusive.

Chain of Glucocorticoid receptor (Homo sapiens) (P04150 whole entry, looked up, the tested form may be a part): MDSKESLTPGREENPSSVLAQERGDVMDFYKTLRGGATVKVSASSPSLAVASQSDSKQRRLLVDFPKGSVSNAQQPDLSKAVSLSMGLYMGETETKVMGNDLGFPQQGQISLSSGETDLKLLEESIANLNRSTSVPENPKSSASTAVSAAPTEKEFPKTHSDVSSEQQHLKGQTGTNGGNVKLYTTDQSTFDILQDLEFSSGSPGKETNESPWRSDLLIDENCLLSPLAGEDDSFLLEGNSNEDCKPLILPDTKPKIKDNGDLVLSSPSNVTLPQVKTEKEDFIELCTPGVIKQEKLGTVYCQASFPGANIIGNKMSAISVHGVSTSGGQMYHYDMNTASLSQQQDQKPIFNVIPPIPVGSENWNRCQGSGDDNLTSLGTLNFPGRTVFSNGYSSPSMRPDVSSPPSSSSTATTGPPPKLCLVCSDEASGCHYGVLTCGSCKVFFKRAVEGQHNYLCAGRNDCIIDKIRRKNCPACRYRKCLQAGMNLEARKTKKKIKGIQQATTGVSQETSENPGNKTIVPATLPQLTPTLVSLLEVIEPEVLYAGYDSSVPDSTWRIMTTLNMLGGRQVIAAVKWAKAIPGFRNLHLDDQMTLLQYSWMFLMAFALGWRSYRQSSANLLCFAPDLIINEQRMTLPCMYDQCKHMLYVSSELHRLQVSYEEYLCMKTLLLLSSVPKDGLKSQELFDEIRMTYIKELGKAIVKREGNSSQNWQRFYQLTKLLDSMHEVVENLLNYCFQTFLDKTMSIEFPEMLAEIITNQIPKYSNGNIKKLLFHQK
Chain of Dual specificity protein kinase CLK4 (Homo sapiens) (Q9HAZ1 whole entry, looked up): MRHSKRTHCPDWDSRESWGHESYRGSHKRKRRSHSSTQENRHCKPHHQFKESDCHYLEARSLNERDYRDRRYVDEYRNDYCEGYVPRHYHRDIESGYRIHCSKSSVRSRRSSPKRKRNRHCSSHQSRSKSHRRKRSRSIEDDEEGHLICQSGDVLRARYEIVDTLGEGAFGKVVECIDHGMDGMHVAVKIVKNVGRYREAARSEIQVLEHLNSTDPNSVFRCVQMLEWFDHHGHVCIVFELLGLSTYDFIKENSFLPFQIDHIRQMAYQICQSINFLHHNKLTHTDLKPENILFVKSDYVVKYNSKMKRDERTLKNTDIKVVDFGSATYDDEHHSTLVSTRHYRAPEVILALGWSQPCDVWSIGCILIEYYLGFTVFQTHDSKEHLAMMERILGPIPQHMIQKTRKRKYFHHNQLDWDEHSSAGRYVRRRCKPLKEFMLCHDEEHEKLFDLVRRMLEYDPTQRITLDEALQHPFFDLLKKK
Chain of 3',5'-cyclic-AMP phosphodiesterase 4B (Homo sapiens) (Q07343 whole entry, looked up): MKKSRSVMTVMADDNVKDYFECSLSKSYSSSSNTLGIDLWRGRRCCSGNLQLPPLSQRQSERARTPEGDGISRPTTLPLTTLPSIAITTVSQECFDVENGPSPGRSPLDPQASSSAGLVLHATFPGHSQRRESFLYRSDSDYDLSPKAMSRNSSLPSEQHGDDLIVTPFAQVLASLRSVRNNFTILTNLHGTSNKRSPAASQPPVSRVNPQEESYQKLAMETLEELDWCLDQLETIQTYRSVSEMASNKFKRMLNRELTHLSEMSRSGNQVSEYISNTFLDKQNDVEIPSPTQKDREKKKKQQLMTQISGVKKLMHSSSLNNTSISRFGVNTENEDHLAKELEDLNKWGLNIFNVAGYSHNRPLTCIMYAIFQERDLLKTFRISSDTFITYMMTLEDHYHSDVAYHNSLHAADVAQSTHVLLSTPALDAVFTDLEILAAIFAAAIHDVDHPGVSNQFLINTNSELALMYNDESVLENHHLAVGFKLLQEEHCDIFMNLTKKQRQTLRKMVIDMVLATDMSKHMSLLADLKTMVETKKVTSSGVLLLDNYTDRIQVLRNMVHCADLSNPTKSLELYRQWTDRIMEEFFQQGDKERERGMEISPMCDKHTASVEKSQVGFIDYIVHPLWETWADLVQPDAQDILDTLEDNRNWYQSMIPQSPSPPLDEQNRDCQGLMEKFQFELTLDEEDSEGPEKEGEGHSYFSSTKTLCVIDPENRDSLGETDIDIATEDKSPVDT
Chain of Ubiquitin carboxyl-terminal hydrolase 1 (Homo sapiens) (O94782 whole entry, looked up): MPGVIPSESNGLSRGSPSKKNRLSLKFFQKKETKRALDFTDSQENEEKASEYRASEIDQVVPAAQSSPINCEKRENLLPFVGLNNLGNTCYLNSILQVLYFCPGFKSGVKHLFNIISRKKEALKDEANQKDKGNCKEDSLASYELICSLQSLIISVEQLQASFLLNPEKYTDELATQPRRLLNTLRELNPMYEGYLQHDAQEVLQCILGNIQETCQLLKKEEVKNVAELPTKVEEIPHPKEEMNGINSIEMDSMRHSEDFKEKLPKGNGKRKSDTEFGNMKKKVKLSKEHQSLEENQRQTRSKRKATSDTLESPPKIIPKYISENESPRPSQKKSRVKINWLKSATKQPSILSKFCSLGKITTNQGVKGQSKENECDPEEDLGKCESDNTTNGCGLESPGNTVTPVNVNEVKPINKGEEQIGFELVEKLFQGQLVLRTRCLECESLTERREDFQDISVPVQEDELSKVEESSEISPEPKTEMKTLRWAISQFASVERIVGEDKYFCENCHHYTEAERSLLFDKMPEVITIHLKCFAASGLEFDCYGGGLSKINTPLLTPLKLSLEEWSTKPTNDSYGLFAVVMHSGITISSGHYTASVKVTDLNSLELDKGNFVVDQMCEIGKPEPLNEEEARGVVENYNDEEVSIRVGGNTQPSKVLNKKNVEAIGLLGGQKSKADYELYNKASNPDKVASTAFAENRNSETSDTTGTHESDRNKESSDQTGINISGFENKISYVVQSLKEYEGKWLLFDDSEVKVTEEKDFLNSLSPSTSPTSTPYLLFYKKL
Chain of Cytochrome P450 1A2 (Homo sapiens) (P05177 whole entry, looked up): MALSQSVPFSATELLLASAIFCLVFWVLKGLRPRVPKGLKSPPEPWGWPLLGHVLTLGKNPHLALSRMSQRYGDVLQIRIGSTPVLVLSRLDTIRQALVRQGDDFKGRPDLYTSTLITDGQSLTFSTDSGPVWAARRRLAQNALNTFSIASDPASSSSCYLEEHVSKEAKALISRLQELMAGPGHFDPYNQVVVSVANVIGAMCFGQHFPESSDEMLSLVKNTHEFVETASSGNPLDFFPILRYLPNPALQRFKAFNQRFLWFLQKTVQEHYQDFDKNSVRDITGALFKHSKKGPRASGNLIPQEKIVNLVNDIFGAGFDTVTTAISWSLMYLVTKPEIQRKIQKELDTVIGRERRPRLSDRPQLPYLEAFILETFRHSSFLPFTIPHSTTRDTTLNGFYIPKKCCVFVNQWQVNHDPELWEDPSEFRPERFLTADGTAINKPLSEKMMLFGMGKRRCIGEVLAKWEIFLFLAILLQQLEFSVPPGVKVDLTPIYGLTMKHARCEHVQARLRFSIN
Chain of Lysosomal acid glucosylceramidase (Homo sapiens) (P04062 whole entry, looked up): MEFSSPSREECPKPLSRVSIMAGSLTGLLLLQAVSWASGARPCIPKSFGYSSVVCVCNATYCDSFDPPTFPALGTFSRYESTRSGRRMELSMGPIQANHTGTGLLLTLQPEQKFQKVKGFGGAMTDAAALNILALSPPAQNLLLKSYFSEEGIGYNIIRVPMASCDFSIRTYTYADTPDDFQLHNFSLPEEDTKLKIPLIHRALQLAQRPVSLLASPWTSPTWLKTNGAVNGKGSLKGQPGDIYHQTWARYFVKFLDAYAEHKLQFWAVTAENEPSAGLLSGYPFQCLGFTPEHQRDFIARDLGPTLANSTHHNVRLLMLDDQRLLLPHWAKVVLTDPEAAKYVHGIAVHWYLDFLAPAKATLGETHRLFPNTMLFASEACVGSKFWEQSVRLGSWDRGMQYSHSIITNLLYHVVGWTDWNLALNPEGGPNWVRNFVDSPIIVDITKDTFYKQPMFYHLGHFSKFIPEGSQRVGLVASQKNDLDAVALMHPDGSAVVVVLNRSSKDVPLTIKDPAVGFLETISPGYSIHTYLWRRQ
Chain of Cytochrome P450 3A4 (Homo sapiens) (P08684 whole entry, looked up): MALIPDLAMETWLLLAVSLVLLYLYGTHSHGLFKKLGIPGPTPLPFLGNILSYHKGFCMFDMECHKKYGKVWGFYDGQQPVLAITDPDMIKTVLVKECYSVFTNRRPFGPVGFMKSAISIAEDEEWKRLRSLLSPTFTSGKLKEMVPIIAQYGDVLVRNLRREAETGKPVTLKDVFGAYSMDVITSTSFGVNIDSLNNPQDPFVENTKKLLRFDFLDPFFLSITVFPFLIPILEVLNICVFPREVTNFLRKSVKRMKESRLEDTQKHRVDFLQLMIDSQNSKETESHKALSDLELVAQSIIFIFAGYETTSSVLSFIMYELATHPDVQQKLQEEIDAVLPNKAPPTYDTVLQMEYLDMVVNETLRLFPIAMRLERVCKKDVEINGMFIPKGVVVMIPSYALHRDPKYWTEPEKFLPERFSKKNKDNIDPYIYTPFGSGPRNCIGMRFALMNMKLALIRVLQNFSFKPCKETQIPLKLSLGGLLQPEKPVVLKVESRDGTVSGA
Chain of Cytochrome P450 2C19 (Homo sapiens) (P33261 whole entry, looked up): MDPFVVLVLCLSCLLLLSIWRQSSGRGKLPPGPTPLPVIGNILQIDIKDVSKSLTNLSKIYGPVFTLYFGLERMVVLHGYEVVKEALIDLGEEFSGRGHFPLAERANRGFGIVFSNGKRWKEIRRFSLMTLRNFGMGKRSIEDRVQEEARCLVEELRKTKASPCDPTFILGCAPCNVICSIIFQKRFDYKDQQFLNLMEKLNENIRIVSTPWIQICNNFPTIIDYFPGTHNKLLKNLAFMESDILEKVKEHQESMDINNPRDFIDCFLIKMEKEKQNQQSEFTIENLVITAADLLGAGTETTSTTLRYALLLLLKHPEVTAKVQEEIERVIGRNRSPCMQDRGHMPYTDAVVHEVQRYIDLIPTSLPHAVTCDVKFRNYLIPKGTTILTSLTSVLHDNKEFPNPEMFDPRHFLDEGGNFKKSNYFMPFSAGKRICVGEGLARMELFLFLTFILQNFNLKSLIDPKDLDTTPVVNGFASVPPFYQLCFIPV

In the case of `CN(Cc1ccco1)c1cc(-c2ccoc2)ncn1`, the Potency is > 11.4 µM (inactive) in [1], > 46 µM (inactive) in experiment [6] and > 46 µM (inactive) in [7]. For the same molecule, the activity change, negative = inhibition in experiment [2] is -1.97% (inactive); in experiment [4], -2.33% (inactive); in experiment [10], 6.03% (inactive). In addition, the Potency entry in [3], in experiment [9], in experiment [11], in experiment [12], in experiment [13] and in experiment [14] was “inactive” in each case. The activity, negative = inhibition in experiment [5] is 18.1% (inactive). The outcome in experiment [8] was inactive. The max response in experiment [10] (setting [20]) turned out to be 18%; in experiment [10] (setting [21]), 23.3%.
For `COCCNc1ncncc1-c1c(C)noc1C`, the Potency in experiment [1] is > 11.4 µM (inactive); in [6], > 46 µM (inactive); in experiment [7], > 46 µM (inactive); in experiment [16] it was 5.01 µM (active). The activity change, negative = inhibition in experiment [2] is 8.31% (inactive); in [4], -1.26% (inactive); in experiment [15], 23.1% [at 2.29 µM] (inactive); in experiment [10], 3.6% (inactive). The Potency entry in experiment [3], in [9], in experiment [17], in experiment [11], in experiment [12] and in [13] was “inactive” throughout. The Potency entry in [14] was “inactive”. For the same molecule, the activity, negative = inhibition in [5] was 0.118% (inactive). For the same molecule, the call in experiment [8] was inactive. In addition, the max response in [10] (setting [20]) was 19.7%; in experiment [10] (setting [21]), 24.5%.
With `CN(C)C(=O)c1ccc(-c2cc(Nc3ccccc3)ncn2)cc1`, the Potency in experiment [1] is > 11.4 µM (inactive); in experiment [3] it was 12.6 µM (active); in [6] it was > 46 µM (inactive); in experiment [7], > 46 µM (inactive); in experiment [11], 14.1 µM (active); in experiment [12], 14.1 µM (active). Also, the activity change, negative = inhibition in [2] was -5.39% (inactive); in experiment [4], 4.63% (inactive); in [10], 6.97% (inactive). Besides, the activity, negative = inhibition in [5] is 4.86% (inactive). In experiment [8], the molecule was classed as inactive. For the same molecule, the max response in [10] (setting [20]) amounted to 33.4%; in experiment [10] (setting [21]), 40.6%. In addition, the Potency entry in experiment [13] and in [14] was “inactive” throughout.
Turning to `COc1ccc(Oc2ncc3nc(-c4ccc(OC)cc4)c(=O)n(C)c3n2)cc1`, the values for the activity change, negative = inhibition in [2], in experiment [4] and in experiment [10] were -7.57% (inactive), -4.34% (inactive) and 2.79% (inactive), respectively. Moreover, the Potency is 3.16 µM (active) in experiment [3], > 9.22 µM (inactive) in experiment [6] and > 46 µM (inactive) in experiment [7]. Moreover, the activity, negative = inhibition in [5] was -16.5% (inactive). The molecule was called inactive in experiment [8]. The Potency entry in experiment [9], in [17], in experiment [11], in experiment [12], in [18] and in experiment [13] was “inactive” throughout. The Potency entry in experiment [14] is “inactive”. For the same molecule, the values for the max response in experiment [10] (setting [20]) and in [10] (setting [21]) were -5.13% and -2.18%, respectively.
For `c1cncc(CNc2ncncc2-c2cccnc2)c1`, the values for the activity change, negative = inhibition in experiment [2], in experiment [4] and in experiment [10] were 3.11% (inactive), 1.94% (inactive) and 2.51% (inactive), respectively. Further, the Potency in [3] was 5.01 µM (active); in [6] it was > 46 µM (inactive); in [7], > 46 µM (inactive); in [16] it was 2 µM (active). For the same molecule, the activity, negative = inhibition in experiment [5] was 12.2% (inactive). Moreover, the molecule was called inactive in experiment [8]. In addition, the Potency result in [9], in experiment [17], in experiment [11], in experiment [12], in experiment [18] and in [13] was “inactive” throughout. In addition, the Potency entry in [14] is “inactive”. The max response in experiment [10] (setting [20]) stood at 25.3%; in experiment [10] (setting [21]), 26.2%.
As to `Cc1ccccc1-c1nccc(NCc2cccs2)n1`, the activity change, negative = inhibition was -5.62% (inactive) in experiment [2], 1.22% (inactive) in experiment [4] and 6.73% (inactive) in experiment [10]. In addition, the Potency was 0.501 µM (active) in [3]; > 46 µM (inactive) in [6]; > 46 µM (inactive) in experiment [7]; 2 µM (active) in [16]; 3.98 µM (active) in [19]; 25.1 µM (active) in experiment [13]. In addition, the activity, negative = inhibition in [5] is 3.98% (inactive). The call in [8] was inactive. For the same molecule, the Potency result in [9], in [17], in experiment [11], in experiment [12], in experiment [18] and in [14] was “inactive” each time. Besides, the max response was -2.46% in experiment [10] (setting [20]) and 6% in experiment [10] (setting [21]).
